This note sets out measurements from PubChem BioAssay (NCI).

Each structure is given as a SMILES string. About 83,000 compounds went through this panel and 20% of them were active in at least one assay; those are over-represented in the sample as a whole.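 Percent growth is the endpoint: 0 to 100 indicates growth inhibition (40 means 60% inhibition), 0 means no net growth, and negative values indicate cell death.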 Values without a mark were called inactive. The source made the active and inactive calls. How the source made its calls: active means growth percent below 10; inactive means the rest.

Holding throughout (assay): NCI-60 one-dose screen, 48 h (100 = growth as untreated, 0 = no growth, -100 = all killed)
Common to all, as to settings: 10 µM unless noted

Assay [1] concerns DU-145 prostate.
The test system of assay [2] is K-562 leukemia.
In assay [3] the test system is MALME-3M melanoma.
Assay [4] deals with MDA-MB-231 breast.
The test system of assay [5] is RXF 393 renal.
The test system of assay [6] is SF-268 CNS.
Assay [7] concerns SF-295 CNS.
Assay [8] deals with SF-539 CNS.
The subject of assay [9] is UACC-257 melanoma.
The subject of assay [10] is M14 melanoma.
The test system of assay [11] is HCT-15 colon.
Assay [12] deals with HT29 colon.
Assay [13] deals with SNB-75 CNS.
For assay [14], the system named is SNB-19 CNS.
Assay [15] concerns U251 CNS.
The subject of assay [16] is PC-3 prostate.
Assay [17] relates to SK-MEL-5 melanoma.
Assay [18] concerns UACC-62 melanoma.
For assay [19], the system named is LOX IMVI melanoma.
The subject of assay [20] is SK-MEL-28 melanoma.

As for `COc1nc2ccc(C)cc2cc1-c1nc2c(cnn2-c2ccccc2)c(=O)[nH]1`, the growth in [1] was 97.2%; in [2] it was 34.8%; in assay [3], 126%; in assay [4], 103%; in assay [5], 89.4%; in assay [6], 93.8%. Further, the growth is 90.9% in assay [7]; 99.9% in assay [8]; 86.4% in assay [9]; 71% in assay [10]; 61.8% in assay [11]; 48.3% in assay [12]. Also, the growth in assay [13] is 87.2%; in assay [14], 84%; in assay [15], 82.6%; in assay [16], 65.9%; in [17], 76.9%; in [18], 60.2%. Moreover, the growth in [19] was 70.4%; in [20] it was 81.9%.

With `COc1cc(CCCO)c(OC)c(OC)c1OC`, the growth in [1] is 109%; in [2] it was 104%; in [3] it was 100%; in [4] it was 109%; in assay [5] it was 108%; in assay [6], 101%. In addition, the growth was 106% in assay [7]; 97.1% in [8]; 103% in assay [9]; 110% in assay [10]; 110% in assay [11]; 108% in assay [12]. Further, the growth in assay [13] was 86.9%; in assay [14], 96.1%; in assay [15], 101%; in assay [16] it was 106%; in [17], 109%; in assay [18], 94.8%. The growth in [19] is 98.1%; in [20], 109%.

For `CC1=C(C)C(=O)C(Nc2cccc(C(=O)OC(C)(C)C)c2)=C(Br)C1=O`, the growth in assay [1] was 109%; in assay [2], 0% (active); in assay [3], 88.3%; in [4], -36.1% (active); in assay [5] it was 94.9%; in assay [6] it was 93.7%. Further, the growth was 101% in [7]; 94.7% in [8]; 87.3% in [9]; 95.1% in assay [10]; 73.2% in [11]; 118% in [12]. Also, the growth in assay [13] was 59.7%; in [14], 84.6%; in [15], 90.7%; in assay [16], 71.7%; in assay [17], 96%; in [18] it was 79.2%. Also, the growth was 34.9% in assay [19] and 101% in [20].

Turning to `C=C1C(=O)O[C@H]2[C@H]1CC/C(COC(=O)CCC(=O)NCCOCCOCC(=O)Nc1ccc(OC)c(C(N)=O)c1O)=C\CC[C@@]1(C)O[C@@H]21`, the growth in assay [1] was 101%; in [2], 86.2%; in assay [3], 92.7%; in [4] it was 95.2%; in [5] it was 67.9%; in assay [6], 95.2%. Moreover, the growth in assay [7] was 97.3%; in assay [8] it was 88.8%; in [9], 77.6%; in assay [10], 93.3%; in assay [11], 92.3%; in assay [12], 101%. Further, the growth in [13] was 95.6%; in assay [14] it was 99%; in assay [15], 94.9%; in assay [16], 101%; in assay [17], 102%; in assay [18], 89.2%. The growth in assay [19] was 87.7%; in [20], 93.2%.

Take `COc1ccc(OC)c(/C=C/C(=O)N/N=C/c2ccccc2)c1`: the growth in [1] is 72.5%; in [2] it was 21.2%; in [3], 59%; in assay [4] it was 71.8%; in [5], 45.4%; in assay [6], 60.7%. The growth was 48.5% in assay [7]; 51.8% in assay [8]; 51.3% in assay [9]; 27.8% in [10]; 42% in assay [11]; 20.7% in assay [12]. The growth in assay [13] is 41.1%; in assay [14] it was 47.9%; in assay [15] it was 43.5%; in assay [16], 63.5%; in assay [17], 30.8%; in [18] it was 61%. For the same compound, the growth in assay [19] was 42.1%; in [20] it was 65.5%.

For the compound `CC(C)c1cc(C(C)C)c(S(=O)(=O)Oc2ccc(NC(=O)c3ccc(Cl)cc3)cc2)c(C(C)C)c1`, the growth in assay [1] is 43.7%; in assay [2], 16.4%; in assay [3], 53.8%; in [4] it was 52.1%; in assay [5] it was 51.4%; in assay [6], 50.6%. Besides, the growth in [7] was 11.4%; in assay [8], 73.6%; in assay [9], 24.7%; in assay [10] it was 36.2%; in [11] it was 20.2%; in assay [12], 46.6%. The growth is 64.9% in assay [13]; 17.6% in assay [14]; 20.9% in assay [15]; 14% in assay [16]; 31.4% in [17]; 9.11% (active) in assay [18]. Moreover, the growth in assay [19] is 33.5%; in [20], 56.8%.

As for `COc1ccc(C(=S)N2CCN(c3cccc(C)c3)CC2)cc1OC`, the growth is 90.7% in [1]; 25.5% in [2]; 80% in assay [3]; 77.3% in assay [4]; 67.8% in [5]; 84.7% in [6]. The growth in [7] was 57.4%; in [8], 82.2%; in [9], 77.7%; in assay [10], 38.4%; in [11], 44.5%; in [12], 43.3%. For the same compound, the growth in assay [13] is 59.7%; in [14], 78.5%; in assay [15], 53.9%; in assay [16], 75.3%; in assay [17], 60.2%; in assay [18], 64%. Further, the results for the growth in assay [19] and in assay [20] were 55.7% and 75.7%, respectively.
